Results from the supplement of paper PMC9262897, “Low-cost anti-mycobacterial drug discovery using engineered E. coli” (Nature Communications, 2022).
Counter-ions that a name gives are not always drawn. ± gives the standard deviation of the averaged measurements.

Legend:
Assay in all cases: growth (OD600 after 10 h); higher = more growth (less inhibition)
[1] = system: E. coli TESEC Alr+ wild-type control; settings: compound 0.1 mM; raw OD600 reference: median of DMSO wells 0.241, cell-free background 0.041
Method: (§1)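 TESEC Mtb Alr E. coli, or the Alr+ wild-type control, in 384-well plates with Prestwick library compounds at 0.1 mM and 1% DMSO, across arabinose induction levels of 1E3 to 1E7 nM. Growth is read as OD600 after 10 h at 37 °C in triplicate biological replicates.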

E. coli TESEC Mtb Alr [2] = settings: compound 0.1 mM
Method: as §1

E. coli TESEC Mtb Asd = settings: compound 0.1 mM
Method: (§2)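 TESEC E. coli strains in which the native enzyme is deleted and replaced by arabinose-inducible Mtb Asd, DapB, CysH or TrpD, each grown in its selective medium. Strains were screened against the Prestwick library at 0.1 mM and 1% DMSO in 384-well format at low and high arabinose induction. Growth is read as OD600 after 10 h in triplicate.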

E. coli TESEC Mtb DapB = settings: compound 0.1 mM
Method: as §2

E. coli TESEC Mtb Alr [3] = settings: compound 0.1 mM; remark: listed apart in the source
Method: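 TESEC Mtb Alr E. coli (ΔaraC ΔtolC ΔentC Δalr ΔdadX, arabinose-inducible Mtb Alr) or the Alr+ wild-type control strain, grown in defined M9-fructose medium without D-alanine in 96-well plates with Prestwick library compounds at 0.1 mM and 1% DMSO. Low Alr induction is 0.1 µM arabinose and high induction is 10 mM arabinose.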

[4] = arabinose 1000 nM, raw OD600 reference: median of DMSO wells 0.294, cell-free background 0.041
[5] = arabinose 10000 nM, raw OD600 reference: median of DMSO wells 0.264, cell-free background 0.041
[6] = arabinose 100000 nM, raw OD600 reference: median of DMSO wells 0.201, cell-free background 0.041
[7] = arabinose 1000000 nM, raw OD600 reference: median of DMSO wells 0.193, cell-free background 0.041
[8] = arabinose 10000000 nM, raw OD600 reference: median of DMSO wells 0.146, cell-free background 0.041
[9] = arabinose induction (level): High, raw OD600 reference: median of DMSO wells 0.331, cell-free background 0.041
[10] = arabinose induction (level): Low, raw OD600 reference: median of DMSO wells 0.417, cell-free background 0.041
[11] = arabinose induction (level): High, raw OD600 reference: median of DMSO wells […], cell-free background 0.041
[12] = arabinose induction (level): Low, raw OD600 reference: median of DMSO wells 0.227, cell-free background 0.041
[13] = arabinose 100 nM, raw OD600 reference: median of DMSO wells 0.413, cell-free background 0.052
[14] = arabinose 10000000 nM, raw OD600 reference: median of DMSO wells […], cell-free background 0.052

Compound | growth [1] | growth (E. coli TESEC Mtb Alr [2]; [4]) | growth (E. coli TESEC Mtb Alr [2]; [5]) | growth (E. coli TESEC Mtb Alr [2]; [6]) | growth (E. coli TESEC Mtb Alr [2]; [7]) | growth (E. coli TESEC Mtb Alr [2]; [8]) | growth (E. coli TESEC Mtb Asd; [9]) | growth (E. coli TESEC Mtb Asd; [10]) | growth (E. coli TESEC Mtb DapB; [11]) | growth (E. coli TESEC Mtb DapB; [12]) | growth (E. coli TESEC Mtb Alr [3]; [13]) | growth (E. coli TESEC Mtb Alr [3]; [14])
Nc1nc(=O)c2c([nH]1)NC[C@@H](CNc1ccc(C(=O)N[C@@H](CCC(=O)O)C(=O)O)cc1)N2C=O [Folinic acid calcium salt] | 0.255 ± 0.0064 | 0.289 ± 0.0096 | 0.274 ± 0.0059 | 0.204 ± 0.033 | 0.211 ± 0.016 | 0.1379 ± 0.0013 | 0.307 ± 0.0086 | 0.391 ± 0.08 | 0.203 ± 0.012 | 0.218 ± 0.014 | 0.397 ± 0.008 | 0.375 ± 0.019
NS(=O)(=O)c1cc2c(cc1C(F)(F)F)NCNS2(=O)=O [Hydroflumethiazide] | 0.2612 ± 0.002 | 0.296 ± 0.0066 | 0.262 ± 0.01 | 0.239 ± 0.011 | 0.1758 ± 0.0006 | 0.147 ± 0.0041 | 0.388 ± 0.036 | 0.442 ± 0.06 | 0.184 ± 0.012 | 0.239 ± 0.028 | 0.406 ± 0.013 | 0.32 ± 0.053
CC(=O)CC(c1ccc([N+](=O)[O-])cc1)c1c(O)c2ccccc2oc1=O (stereo unspecified) [Acenocoumarol] | 0.244 ± 0.0011 | 0.298 ± 0.0045 | 0.2588 ± 0.0011 | 0.175 ± 0.0092 | 0.1675 ± 0.0012 | 0.139 ± 0.0017 | 0.26 ± 0.023 | 0.293 ± 0.051 | 0.175 ± 0.015 | 0.189 ± 0.0085 | 0.395 ± 0.011 | 0.323 ± 0.024
CCOC(=O)n1ccn(C)c1=S [Carbimazole] | 0.239 ± 0.0029 | 0.297 ± 0.0079 | 0.27 ± 0.012 | 0.192 ± 0.0037 | 0.212 ± 0.0081 | 0.145 ± 0.0022 | 0.346 ± 0.079 | 0.284 ± 0.037 | 0.216 ± 0.011 | 0.239 ± 0.025 | 0.424 ± 0.011 | 0.407 ± 0.0073
OC(CCN1CCCCC1)(c1ccccc1)c1ccccc1 [Pridinol methanesulfonate salt] | 0.226 ± 0.0064 | 0.299 ± 0.011 | 0.28 ± 0.012 | 0.193 ± 0.0055 | 0.177 ± 0.0082 | 0.151 ± 0.0016 | 0.468 ± 0.015 | 0.466 ± 0.027 | 0.194 ± 0.02 | 0.262 ± 0.035 | 0.397 ± 0.032 | 0.352 ± 0.011
COc1c(N2CCNC(C)C2)c(F)cc2c(=O)c(C(=O)O)cn(C3CC3)c12 (stereo unspecified) [Gatifloxacin] | 0.0447 ± 0.0053 | 0.0402 ± 0.00046 | 0.0396 ± 0.0002 | 0.04067 ± 0.00032 | 0.03983 ± 0.00029 | 0.0409 ± 0.00055 | 0.0508 ± 0.0018 | 0.0482 ± 0.0013 | 0.04873 ± 0.00025 | 0.04953 ± 0.00047 | 0.0533 ± 0.00079 | 0.0521 ± 0.0016
CN(C)[C@@H]1C(=O)C(C(N)=O)=C(O)[C@@]2(O)C(=O)C3=C(O)c4c(O)ccc(Cl)c4[C@@H](O)[C@H]3C[C@@H]12 [Demeclocycline hydrochloride] | 0.0424 ± 0.00081 | 0.0502 ± 0.0039 | 0.0459 ± 0.0013 | 0.0479 ± 0.0019 | 0.0435 ± 0.00079 | 0.0452 ± 0.0007 | 0.0573 ± 0.0014 | 0.0773 ± 0.029 | 0.0577 ± 0.0035 | 0.0559 ± 0.002 | 0.0561 ± 0.0037 | 0.05407 ± 0.00042
CCCCCCCCNC(C)C(O)c1ccc(SC(C)C)cc1 (stereo unspecified) [Suloctidil] | 0.0763 ± 0.037 | 0.0398 ± 0.0011 | 0.0405 ± 0.00085 | 0.0403 ± 0.00044 | 0.0856 ± 0.078 | 0.0896 ± 0.085 | 0.191 ± 0.016 | 0.162 ± 0.074 | 0.153 ± 0.023 | 0.189 ± 0.019 | 0.0587 ± 0.0041 | 0.0516 ± 0.00081
CCOC(=O)[C@H](CCc1ccccc1)N[C@@H](C)C(=O)N1Cc2ccccc2C[C@H]1C(=O)O [Quinapril HCl] | 0.218 ± 0.012 | 0.29 ± 0.0069 | 0.2807 ± 0.0024 | 0.155 ± 0.012 | 0.21 ± 0.0061 | 0.144 ± 0.0052 | 0.246 ± 0.03 | 0.403 ± 0.052 | 0.155 ± 0.012 | 0.165 ± 0.0056 | 0.384 ± 0.015 | 0.309 ± 0.011
CN1CCCCC1CCN1c2ccccc2Sc2ccc([S+](C)[O-])cc21 (stereo unspecified) [Mesoridazine besylate] | 0.169 ± 0.0023 | 0.24 ± 0.012 | 0.266 ± 0.0092 | 0.225 ± 0.032 | 0.131 ± 0.0058 | 0.149 ± 0.005 | 0.204 ± 0.023 | 0.339 ± 0.091 | 0.191 ± 0.007 | 0.202 ± 0.027 | 0.403 ± 0.0065 | 0.3 ± 0.02
CC(C)(CO)C(O)C(=O)NCCCO (stereo unspecified) [Panthenol (D)] | 0.261 ± 0.0085 | 0.296 ± 0.01 | 0.261 ± 0.0092 | 0.216 ± 0.053 | 0.192 ± 0.0077 | 0.147 ± 0.0069 | 0.357 ± 0.034 | 0.409 ± 0.043 | 0.185 ± 0.0037 | 0.219 ± 0.024 | 0.406 ± 0.011 | 0.287 ± 0.13
CN(C)CCCC1(c2ccc(F)cc2)OCc2cc(C#N)ccc21 (stereo unspecified) [Citalopram Hydrobromide] | 0.207 ± 0.0054 | 0.272 ± 0.011 | 0.25 ± 0.0072 | 0.173 ± 0.0067 | 0.155 ± 0.0054 | 0.138 ± 0.0049 | 0.289 ± 0.024 | 0.397 ± 0.051 | 0.191 ± 0.022 | 0.211 ± 0.017 | 0.4152 ± 0.0024 | 0.321 ± 0.017
COc1ccc2cc(CCC(C)=O)ccc2c1 [Nabumetone] | 0.168 ± 0.0082 | 0.208 ± 0.028 | 0.2236 ± 0.0013 | 0.152 ± 0.012 | 0.109 ± 0.0058 | 0.14 ± 0.0083 | 0.304 ± 0.073 | 0.247 ± 0.04 | 0.175 ± 0.0022 | 0.187 ± 0.0098 | 0.399 ± 0.01 | 0.297 ± 0.017
CN(C)CCOC(=O)COc1ccc(Cl)cc1 [Meclofenoxate hydrochloride] | 0.235 ± 0.0029 | 0.3 ± 0.018 | 0.267 ± 0.0092 | 0.199 ± 0.013 | 0.184 ± 0.0027 | 0.138 ± 0.0014 | 0.355 ± 0.032 | 0.426 ± 0.029 | 0.199 ± 0.014 | 0.204 ± 0.019 | 0.4 ± 0.013 | 0.313 ± 0.014
Cc1ncc([N+](=O)[O-])n1CCO [Metronidazole] | 0.244 ± 0.0028 | 0.291 ± 0.014 | 0.264 ± 0.0049 | 0.221 ± 0.036 | 0.177 ± 0.0036 | 0.144 ± 0.0031 | 0.378 ± 0.03 | 0.378 ± 0.013 | 0.202 ± 0.015 | 0.264 ± 0.052 | 0.394 ± 0.021 | 0.347 ± 0.038
COc1cccc2c1C(=O)c1c(O)c3c(c(O)c1C2=O)C[C@@](O)(C(=O)CO)C[C@@H]3O[C@H]1C[C@H](N)[C@@H](O)[C@H](C)O1 [Epirubicin hydrochloride] | 0.04433 ± 0.00032 | 0.0453 ± 0.0011 | 0.04623 ± 0.00032 | 0.0469 ± 0.0005 | 0.0457 ± 0.00068 | 0.0453 ± 0.0005 | 0.068 ± 0.0071 | 0.0576 ± 0.0035 | 0.0567 ± 0.0034 | 0.0562 ± 0.0015 | 0.0587 ± 0.0013 | 0.0582 ± 0.00053
CN(C)CCCN1c2ccccc2Sc2ccccc21 [Promazine hydrochloride] | 0.189 ± 0.0053 | 0.227 ± 0.011 | 0.2724 ± 0.002 | 0.192 ± 0.01 | 0.129 ± 0.0026 | 0.158 ± 0.004 | 0.187 ± 0.03 | 0.261 ± 0.023 | 0.195 ± 0.017 | 0.254 ± 0.033 | 0.415 ± 0.0068 | 0.273 ± 0.0038
CCCCOc1cc(C(=O)NCCN(CC)CC)c2ccccc2n1 [Dibucaine] | 0.216 ± 0.016 | 0.281 ± 0.0065 | 0.26283 ± 0.00023 | 0.208 ± 0.0075 | 0.154 ± 0.0091 | 0.174 ± 0.0038 | 0.239 ± 0.058 | 0.3947 ± 0.0033 | 0.184 ± 0.016 | 0.25 ± 0.025 | 0.415 ± 0.0019 | 0.321 ± 0.025
